These entries were drawn from the full list.
aSyn UTR act = Activators via SNCA 5'UTR binding, MLPCN. alpha-synuclein 5'UTR reporter, activators screen. activity score, % (tested at 7.5 µM), hits read low. actives 7.1% (n = 300,000); in the data active = activity score below about -60%
Active calls of the source: *.

SMILES | aSyn UTR act
O=C(O)c1ccc(-c2ccc(-c3ccccc3)cc2)s1 | 64
CCOC(=O)Cc1ccc2sc(-c3ccccc3)nc2c1 | -82*
O=C(Cc1ccccc1)Nc1ccc(N2CCCCC2)cc1 | -67*
O=C(c1ccc(F)cc1)c1ccc(N2CCCC2)cc1 | -147*
NC(=O)c1c(NC(=O)c2cnccn2)sc2c1CCCC2 | -217*
CCN(C(=O)c1cccs1)c1nnc(-c2ccncc2)s1 | -76*
CC(=O)c1cccc(NC(=O)c2cc(-c3ccc(C)cc3)on2)c1 | -137*
O=C(N[C@@H](Cc1c[nH]c2ccccc12)C(=O)NC1CC1)c1ccccc1Cl | -160*
O=C(N/N=C/c1c(O)ccc2ccccc12)c1cccnc1 | 93
Cc1ccc(N/N=C/C=C/c2ccco2)cc1 | -157*
Brc1ccc2oc(-c3ccn[nH]3)cc2c1 | -175*
Cn1nc(C(=O)Nc2nc3ccccc3[nH]2)ccc1=O | -94*
C(=N/Nc1nc(-c2ccccc2)cc(-c2ccccc2)n1)/c1cccnc1 | -121*
COc1cc(CNCc2ccccn2)ccc1OCc1ccc(Cl)cc1 | -66*
CC(C)(C)c1ccc(/C=C/C(=O)Nc2cccnc2)cc1 | -232*
CCOC(=S)NC(=O)c1sc2ccccc2c1Cl | -84*
O=C(Nc1ccc2ccccc2n1)c1ccc(Cl)cc1 | -145*
CCOc1ccc(N(CC(=O)Nc2ccc(C)cc2)S(C)(=O)=O)cc1 | -113*
CC(=O)c1ccc(NC(=O)C2CC(=O)N(Cc3ccccc3)C2)cc1 (stereo unspecified) | -129*
COc1ccc(NC(=S)N2CCc3ccccc3C2)cc1 | -82*
O=c1cc(-c2ccccc2)nc2cc(-c3ccc(Br)cc3)[nH]n12 | -94*
Cc1ccc(NC(=O)C(=O)NCc2ccccn2)cc1 | -110*
CN(C)CCN(C(=O)c1ccc(S(=O)(=O)N(C)c2ccccc2)cc1)c1nc2cc3c(cc2s1)OCCO3 | -64*
CCOc1cc(C(=O)N/N=C/C(Br)=C/c2ccccc2)cc(OCC)c1OCC | 104
COc1ccc(CCNC(=O)c2ccccc2)cc1 | -64*
SMILES | aSyn UTR act
Cc1cccc(OCC(=O)O/N=C(\N)c2ccccn2)c1C | -172*
CC1=Nc2cc(C(=O)NCCCOC(C)C)ccc2Sc2ccc(C)cc21 | 77
CN(C)c1ccc(/C=N/N2CCN(c3ccccn3)CC2)cc1 | -126*
COc1ccc2c(c1)C1=NN(/C(C)=C/C(C)=O)C(c3cccc(F)c3)C1CC2 (stereo unspecified) | -64*
Cc1ccsc1/C=N\NC(=O)c1n[nH]c2c1CCC2 | 69
O=C(c1ccco1)N1N=C(c2ccc3nccnc3c2)CC1c1ccccc1 (stereo unspecified) | -67*
O=C(CC1NCCNC1=O)Nc1ccc(Cl)c(Cl)c1 (stereo unspecified) | -92*
CC(C)CN1C(=O)c2ccc(NC(=O)c3ccccc3F)cc2C1=O | -144*
Cc1cc(C(=O)O/N=C(\N)c2ccc(C(C)(C)C)cc2)no1 | -223*
CN(C)c1ccc(/C=C/C=C2/SC(=S)N(c3ccccc3)C2=O)cc1 | -76*
Cc1cc(NC(=O)c2ccccc2)ncc1NC(=O)c1cccs1 | -103*
CC(C)(C)c1ccc(C(=O)NC(=S)N2CCOCC2)cc1 | -102*
Cc1cccc(Nc2nc(-c3sc(C)nc3C)cs2)c1 | -149*
CN1CCN(C(=O)c2cccc(COc3cc(Cl)ccc3Cl)c2)CC1 | -164*
COc1ccccc1NC(=O)COc1ccccc1C(=O)c1cnn(-c2ccccc2)c1 | -136*
O=C(N/N=C/c1ccc(OC(=O)c2cccs2)cc1)c1cccc(F)c1 | -97*
O=C(Nc1nnc(S(=O)(=O)N2CCN(c3ccc(F)cc3)CC2)s1)c1ccccc1 | -63*
O=C(Nc1nc2cc3c(cc2s1)OCO3)C1CCCCC1 | -140*
Cn1cc(C(=O)N/N=C/c2ccc3c(c2)OCO3)c2ccccc21 | -276*
COc1ccc(-c2nc(C#N)c(NCCc3ccccc3)o2)cc1 | -146*
COCC(C)n1c(C)cc(C(=O)CSc2nnnn2-c2ccc(O)cc2)c1C (stereo unspecified) | -82*
CCCc1ccc2oc(C(=O)N(C)Cc3cnccn3)c(C)c2c1 | -73*
CCOc1ccc2nc(N=NC3=C(O)CC(C)(C)CC3=O)sc2c1 | -98*
Cc1cc(C)cc(NC(=S)N=Nc2c(O)n(C)c3ccc(S(=O)(=O)N4CCOCC4)cc23)c1 | 63
COc1ccc(C2=NN(C(=O)CN3CCOCC3)C(c3nc4ccccc4[nH]3)C2)cc1 (stereo unspecified) | -72*
SMILES | aSyn UTR act
COc1ccc(OC)c(NC(=O)NC2(C(F)(F)F)Oc3ccccc3O2)c1 | -73*
Cc1ccccc1NC1=C/C(=N\S(=O)(=O)c2ccc(C(=O)O)cc2)c2ccccc2C1=O | -69*
COc1ccc(OC)c(Cc2nnc(CCC(=O)N3CCCCCC3)o2)c1 | -74*
Cc1nn(-c2ccc(F)cc2)c2sc(C(=O)N3CCCCCC3)cc12 | -84*
Oc1cccc(/C=N/N=C/c2cccc(O)c2O)c1O | -70*
Cc1cc2oc(C(=O)Nc3nonc3C)c(C)c2cc1Cl | -88*
Brc1ccc(N=NNc2ccccc2)cc1 | -188*
CCOC(=O)c1cc2ccc3ccccc3c2s1 | -169*
COc1ccc2nc3cc(Cl)ccc3c(Nc3cc(CN4CCCC4)c(O)c(CN4CCCC4)c3)c2n1 | 104
O=C(N/N=C/c1ccc([N+](=O)[O-])o1)c1ccc2c(c1)OCO2 | 94
Cc1nnc(NC(=O)c2cc3ccccc3o2)s1 | -82*
CCOc1cccc2sc(NC(=O)c3ccc(Br)s3)nc12 | -81*
CCCc1ccc2oc(C(=O)N(C)Cc3nccs3)c(C)c2c1 | -149*
Cc1ccc(-c2noc(-c3ccno3)n2)cc1 | -126*
Cc1cc(C)n2c(Br)c(CSc3nc4ccccc4o3)nc2n1 | -87*
COC(=O)c1c(NC(=O)c2ccccc2[N+](=O)[O-])sc2c1CC(C)(C)NC2(C)C | -70*
Cc1ccc2sc(-c3ccc(NC(=O)c4cc(-n5cnnc5)ccc4Cl)cc3)nc2c1 | -153*
COc1cc(/C=N/O)ccc1OCc1ccccc1Cl | -113*
Cc1ccc(C(=O)Nc2nc(-c3cccnc3)cs2)o1 | -101*
Fc1ccc(-c2nc3c(Cl)cc(C(F)(F)F)cn3c2Cl)cc1 | -111*
Cc1ccccc1Cn1nnc(-c2ccc3c(c2)OCO3)n1 | -168*
Cc1cccc(NC(=O)c2cccc(NC(=O)Cc3cccs3)c2)c1 | -88*
COc1ccc(OC(=O)c2ccc(Cl)cc2)c(C(C)=O)c1 | -78*
CCOc1ccccc1NC(=O)c1nc(S(=O)(=O)Cc2cccc(C)c2)ncc1Cl | 88
O=C(Cn1ncc(Cl)c(Cl)c1=O)N1CCc2ccccc21 | 135
SMILES | aSyn UTR act
CN(Cc1cn[nH]c1-c1ccc(-c2ccccc2)cc1)CC1CCOCC1 | -93*
Cc1ccsc1/C=N/Nc1nc2ccccc2s1 | -148*
CCOc1ccc(OCc2ccc(C(=O)N3CCCC(C)C3)cc2)cc1 (stereo unspecified) | -63*
CNc1ncc(C(=O)c2ccc(F)cc2)s1 | -112*
COc1cc2c(cc1NC(=O)c1ccc3c(c1)OCO3)oc1ccccc12 | -285*
Cc1nn(-c2ccc(C(=O)O)cc2)c(N)c1-c1ccccc1 | -179*
O=C(Nc1ccc(Nc2ccccc2)cc1)c1ccc(Br)o1 | -128*
COC(c1ccccc1)c1nnc(CCC(=O)N(C)C(C2CC2)C2CC2)o1 (stereo unspecified) | -147*
CSc1ccccc1-c1nc(-c2ccncc2)no1 | -195*
Cc1ccc(NC(=O)Nc2ccc3c(c2)OCO3)nc1 | -193*
Cc1cccc2cc3c(N)c(C#N)sc3nc12 | 84
CCC(=O)NC(c1cccs1)c1ccc2cccnc2c1O (stereo unspecified) | 80
Cc1ccc(O)c(-c2cc(-c3cccc(F)c3)n[nH]2)c1 | -96*
Cc1ccc(NC(=O)C(=S)NCc2ccco2)cc1 | -135*
